Screens deposited in PubChem by Broad Institute.
The sample as a whole holds a higher share of hits than the screen did.
PD-1 reversal: reversal of PD-1 mediated T-cell inhibition; primary human CD4 T cells, PD-L1 beads, CellTiter-Glo 96 h; activation, % (no concentration beside the values); 29,000 tested, under 10 active; AID 2316; call rule not given here;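 also: 0% = median vehicle wells and 100% = positive control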
YB-1 expr inh: YB-1 expression inhibition; U2OS, qRT-PCR YB-1 vs CDIP delta delta Cp, 16 h; stronger effect = higher value; zero = DMSO, each unit about twofold; delta delta Cp (YB-1 minus CDIP) (no concentration beside the values); hit rate 0.37% among 30,000; AID 434959;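 active = delta delta Cp rounded down to an integer at or above 3, about 3 SD of DMSO wells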;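 also: higher means less YB-1 transcript or more CDIP transcript relative to DMSO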
NOMO-1 viab: STK33 inhibitor candidate reducing NOMO-1 cell viability; NOMO-1 AML viability, CellTiter-Glo luminescence, 72 h; inhibition, % (test concentration not listed); hit rate 7.5% among 37,000; AID 2330; in the data active = inhibition above about 80%; inconclusive = no clear call, values can overlap the other calls
ROS inducer: inducers of reactive oxygen species in cancer cells. U2OS ROS induction, H2DCF-DA fluorescence. ROS induction (% of piperlongumine), % at 10 µM. hit rate 2% among 46,000. AID 624156; in the data active = ROS induction above about 79%, passing the limit was not always enough; inconclusive = no clear call, values can overlap the other calls;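 also: 0% = DMSO vehicle median and 100% = reference compound median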
Numbers without * were called inactive; ? = inconclusive; / = not tested or not shown.

SMILES | PD-1 reversal | YB-1 expr inh | NOMO-1 viab | ROS inducer
C[CH2][Hg][S]c1ccccc1C(=O)O | / | -0.6 | 111* | 136*
Cc1ccc(NC(=O)c2cccc(OC(=O)N(C)c3ccccc3)c2)cc1C | -1 | 0.2 | 20 | 16
NC1=C(C(=O)OCc2ccccc2)C2(C(=O)Nc3ccc(Br)cc32)C2=C(O1)C(=O)CCC2 (stereo unspecified) | -2 | -0.37 | 45 | -7
CNc1ccccc1C(=O)O | / | 0.2 | 2 | 6
Clc1cccc(N2CCNCC2)c1 | / | 0.17 | -18 | -9
CC(=O)OC[C@]12CCC(C)=C[C@H]1O[C@@H]1[C@H](O)[C@@H](OC(C)=O)[C@@]2(C)[C@]12CO2 | -10 | 0.61 | 109* | 2
N#CC(c1ccccc1)c1ccccc1 | / | / | / | -19
C=C1[C@@H](C)[C@H]2[C@H](Cc3ccccc3)NC(=O)[C@]23OC(=O)/C=C\[C@H](O)CCC[C@@H](C)C/C=C/[C@H]3[C@@H]1O | -13 | 0.46 | 120* | -1
C[C@@H]1CN([C@@H](C)CO)C(=O)CCCn2nncc2CO[C@@H]1CN(C)C(=O)Oc1ccc2ccccc2c1 | / | 0.28 | / | 44
C=CC1C[N+]2([O-])CCC1CC2C(O)c1ccnc2ccccc12 (stereo unspecified) | / | 0.5 | / | 2
NCC(=O)Nc1ccc(Br)cc1C(=O)c1ccccc1 | / | / | 4 | /
O=C(NC1CN2CCC1CC2)c1cccc(Cl)c1 (stereo unspecified) | 1 | -0.59 | 21 | 88*
CCOC(=O)c1c(C)n(Cc2ccccc2)c2ccc(OCC(O)CNC(C)(C)C)cc12 (stereo unspecified) | -7 | 0.4 | 117* | 17
C/C1=C/[C@@H](C)C/C=C/[C@H]2[C@@H]3O[C@]3(C)[C@@H](C)[C@H]3[C@H](Cc4c[nH]c5ccccc45)NC(=O)[C@]32C(=O)/C=C\C(=O)[C@@H]1O | / | 0.48 | / | 47
C/C=C(/C)C(=O)O[C@H]1C(C)=C2[C@H]([C@@H]1OC(=O)CCCCC)[C@@](C)(OC(C)=O)C[C@H](OC(=O)CCC)[C@@]1(O)[C@H]2OC(=O)[C@@]1(C)O | -42 | / | 99* | 9
CCCCc1nc2ccccc2c(=O)n1-c1ccc(C)cc1 | / | / | / | -11
CC1(C)C(=O)C=C[C@@]2(C)C1C(=O)C(=O)[C@]1(C)C2CC[C@@]2(C)[C@H](c3ccoc3)C[C@H]3O[C@]321 (stereo partly specified) | / | 0.45 | 108* | 179*
Cc1ccc2[nH]cc(CC(C)N)c2c1 (stereo unspecified) | / | / | / | -11
COC1CC(OC2CCC3(C)C(CCC4C3CCC3(C)C(C5=CC(=O)OC5)C(OC(C)=O)CC43O)C2)OC(C)C1OC1OC(COC2OC(CO)C(O)C(O)C2O)C(O)C(O)C1O (stereo unspecified) | -7 | 0.66 | 110* | -2
O=C(c1ccco1)c1cn(CCCOc2ccccc2)c2ccccc12 | -1 | / | 31 | 16
CCSc1nc2ccccc2c(=O)n1-c1cccc(OC)c1 | / | / | / | -8
CCc1ccc(NC2=NCCS2)cc1 | / | / | / | 14
CN1Cc2c(ccc3c2OCO3)C2C(O)Cc3cc4c(cc3C21)OCO4 (stereo unspecified) | / | -0.8 | 104* | -5
O=C(CC[N+](=O)[O-])OC[C@H]1O[C@@H](O)[C@H](OC(=O)CC[N+](=O)[O-])[C@@H](OC(=O)CC[N+](=O)[O-])[C@@H]1OC(=O)CC[N+](=O)[O-] | / | 0.29 | 106* | -10
CCC(C)(O)C(=O)O[C@H]1C(=O)O[C@@H]2C[C@H]3C(C)=CC(=O)[C@@H](O)[C@]3(C)[C@H]3[C@@]4(O)OC[C@]32[C@@H]1[C@@H](C)[C@H]4O (stereo partly specified) | -7 | 0.74 | 124* | 64
SMILES | PD-1 reversal | YB-1 expr inh | NOMO-1 viab | ROS inducer
COc1ccc(CC2(CCc3ccncc3)C(=O)NC(=O)N(c3cccc(C)c3)C2=O)c(OC)c1 (stereo unspecified) | / | / | 17 | /
CC1(C)C(C(=O)Nc2ccc(S(=O)(=O)c3ccc(NC(=O)C4C(C)(C)C4(C)C)cc3)cc2)C1(C)C | 2 | -0.00045 | -2 | -9
C=CC1CN2CCC3(C(=O)Nc4ccccc43)C2CC1/C(=C/OC)C(=O)OC (stereo unspecified) | 2 | -0.035 | 30 | -5
CNc1ccc2oc(C[C@@H]3OC4(CC[C@@H]3C)O[C@H](C(C)C(=O)c3ccc[nH]3)[C@H](C)C[C@H]4C)nc2c1C(=O)O (stereo partly specified) | / | -0.00083 | 120* | -27
C[C@@H]1CC([C@H](O)CC2CC(=O)NC(=O)C2)C(=O)[C@@H](C)C1 (stereo partly specified) | -8 | -0.021 | 141* | -5
O=C(c1cnn(-c2ccccc2)c1-n1cccc1)N1CCC2(CC1)OCCO2 | / | / | / | 3
CC(C)[C@H]1C(=O)O[C@H](C(C)C)C(=O)N(C)[C@@H](C(C)C)C(=O)O[C@H](C(C)C)C(=O)N(C)[C@@H](C(C)C)C(=O)O[C@H](C(C)C)C(=O)N1C | 0 | -0.19 | 119* | -4
CC(C)N(C(=O)SCC(Cl)=C(Cl)Cl)C(C)C | / | 0.27 | 10 | -12
C=C(CO)C(=O)O[C@H]1C/C(C)=C\CC/C(CO)=C\[C@H]2OC(=O)C(=C)[C@H]12 | -18 | -8.4 | 122* | 73
O=C1NC(=O)C(=Cc2cn(Cc3ccccc3)c3ccccc23)C(=O)N1 | -2 | -0.37 | 126* | 51
C=C(CO)C(=O)O[C@H]1CC(=C)[C@@H]2C[C@H](O)C(=C)[C@@H]2[C@H]2OC(=O)C(=C)[C@@H]21 | -4 | 0.68 | 121* | 96*
C[C@]12CC[C@H](O)C[C@H]1CCC1C2CC[C@]2(C)[C@@H](C3=CC(=O)OC3)[C@@H](O)C[C@]12O (stereo partly specified) | / | 0.42 | 97* | 5
CCOC(=O)C1=C(N)Oc2c(c(=O)oc3ccccc23)C12C(=O)N(CC(=O)OC)c1ccccc12 (stereo unspecified) | 0 | -0.56 | 6 | 97*
COc1ccccc1OCCCn1cc(C(=O)c2ccccc2)c2ccccc21 | / | / | 0 | /
C[C@@H]1C[C@@H]([C@H](O)CC2CC(=O)NC(=O)C2)C(=O)[C@@H](C)C1 | / | -0.55 | 114* | -20
C=CCN1CC[C@]23c4c5ccc(O)c4O[C@H]2C(=O)CC[C@@]3(O)[C@H]1C5 | 5 | -0.033 | -3 | -2
CC(C)(C)c1cc(C=C(C#N)C#N)cc(Br)c1O | 0 | 0.67 | 57 | 5
CCOC(=O)C1=C(N)Oc2c(c(=O)oc3ccccc23)C1c1ccccc1 (stereo unspecified) | / | / | / | -5
C=CCN1CCc2cccc3c2[C@H]1Cc1ccc(O)c(O)c1-3 | / | -0.076 | 114* | -3
C[C@@H]1CN([C@H](C)CO)C(=O)CCCn2nncc2CO[C@@H]1CN(C)C(=O)Oc1ccc2ccccc2c1 | / | -0.037 | / | 149*
CC(=O)OC1CCC2(C)C(=CCC3C4CCC(=O)C4(C)CCC32)C1 (stereo unspecified) | 0 | 0.23 | 10 | 38
COCc1cc(OC(=O)N(C)C)nc(COc2ccc(Cl)cc2)n1 | / | / | / | -9
